A350 fluor – compounds fluorescent in Alexa 350 spectral region. 59,000 compounds, 11% hits. Compound autofluorescence, 340/450 nm, Alexa 350 dye-equivalents; active compounds read high. max dye-equivalent concentration, M. AID 590; in the data active means max dye-equivalent concentration above about 10 nM; inconclusive means mostly about 1.1 nM to 9.6 nM
HADH2 inh – HADH2 (human) dehydrogenase inhibition. Q99714. recombinant HADH2, NADH fluorescence, beta-hydroxybutyryl-CoA. Potency, µM (titrated, usually from 57.1 µM), most hits filed as inhibitors. 73,000 compounds, 3.4% hits; further: nearly all actives have a fitted effect of over 60% in size
Target sequence (Q99714 whole entry, looked up, one chain of several): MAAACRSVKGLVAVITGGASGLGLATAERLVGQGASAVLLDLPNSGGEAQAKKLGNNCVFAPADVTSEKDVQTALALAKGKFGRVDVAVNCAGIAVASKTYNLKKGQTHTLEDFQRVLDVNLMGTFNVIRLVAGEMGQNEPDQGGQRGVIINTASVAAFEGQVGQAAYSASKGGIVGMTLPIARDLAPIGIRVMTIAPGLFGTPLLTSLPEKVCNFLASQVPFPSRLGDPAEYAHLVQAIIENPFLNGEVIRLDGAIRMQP
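20 nM HADH2 + cpd, 15 min RT; add 1 mM NAD+/90 uM beta-hydroxybutyryl-CoA; kinetic fluorescence 360/450 nm, 4 min. Tris-HCl pH 9.0, 0.01% Tween-20.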
4-MU autofl – compounds fluorescent in 4-MU spectral region; compound autofluorescence, 340/450 nm, 4-MU equivalents; active compounds read high; 59,000 compounds, 11% hits; max dye-equivalent concentration, M; in the data active means max dye-equivalent concentration above about 10 nM; inconclusive means mostly about 1.1 nM to 9.6 nM
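Compounds in 100 mM Tris, pH 8.0, sat 15 min at room temperature before fluorescence was read at 340 nm excitation/450 nm emission; a per-plate six-point 4-MU standard curve converted signals to dye-equivalent concentration at each compound concentration.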
AID923 – qHTS Assay for Allosteric/Competitive Inhibitors of Caspase-1: Spectroscopic Profiling in AFC Spectral Region. compound fluorescence, AFC spectral region (405/520 nm). Potency, µM (highest dose often 57.5 µM), actives largely listed as activators. 75,000 compounds, 1.1% hits
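Titrations up to 57 uM read every 20 sec for 3 min (405/520 nm) with 50 nM caspase 1 and 5 uM Ac-WEHD-AFC, pH 7.5 HEPES buffer. Fluorescence-vs-time intercept gave baseline, scaled against on-plate AFC standard.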
HSD17B inh – inhibitors of human HSD17B10 dehydrogenase; 75,000 compounds, 7.6% hits; recombinant HSD17B10, NADH fluorescence kinetic; Potency, µM (doses to about 57.1 µM), actives largely listed as inhibitors; Q99714; AID 893;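 further: the protocol describes HADH2 (HSD17B10) and not the HSD17B4 of the title; nearly all actives have a fitted effect of over 70% in size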
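His-tagged E. coli-expressed HADH2 at 20 nM in 100 mM Tris-HCl pH 9.0 with 0.01 % Tween-20, preincubated 15 min with compound at room temperature. Reaction with 1 mM NAD+ and 90 uM beta-hydroxybutyryl coenzyme A; NADH fluorescence (360/450 nm) read kinetically over 4 min, last minus first point.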
Of the large screens only hits and unclear results are named; the others gave an inactive call. Shown are actives, neighbours in structure and some others; about 13% of the full set was active somewhere. Unless noted, the call rests on the fitted dose curve; in most records, active means well fitted curve in the direction sought with a large enough effect; inconclusive means small, poorly fitted or top-dose-only effect, or another doubt; inactive means no such curve, though single readings can be large; an effect the other way counts as inactive or inconclusive.

CN(C)c1ccnc2sc(C(=O)NCc3ccccc3)c(N)c12	none (no result: A350 fluor, 4-MU autofl)
CCn1c(C(=O)Nc2ccsc2C(=O)OC)cc2sc(Cl)cc21	HADH2 inh inconclusive, HSD17B inh 32µM (no result: A350 fluor, 4-MU autofl)
Cc1ccc(NC(=O)COc2ccc3oc4c(c3c2)CCCC4)nc1	none
COc1cc(C2C(C(C)=O)=C(O)C(=O)N2c2ccc(Br)cn2)ccc1O (configuration not stated)	none (no result: HADH2 inh, AID923, HSD17B inh)
CCSc1ccc2nnc(-c3ccc(F)cc3)n2n1	A350 fluor inconclusive, 4-MU autofl inconclusive, HSD17B inh 32µM
Cc1ccc2cc(CN(CCN3CCOCC3)C(=O)NCc3ccccc3)c(=O)[nH]c2c1C	A350 fluor inconclusive, HSD17B inh inconclusive
CCN(CC)CCCN(Cc1cc2cc(OC)ccc2[nH]c1=O)C(=O)Nc1ccccc1	A350 fluor 2.5e-07M, 4-MU autofl 2.1e-07M, HSD17B inh 25µM
CCOc1cccc(C2C(C(=O)c3ccc(C)o3)=C(O)C(=O)N2c2nccs2)c1 (configuration not stated)	A350 fluor inconclusive, 4-MU autofl inconclusive
CCC(=O)N(CCc1ccccc1C)Cc1cc2cc3c(cc2[nH]c1=O)OCO3	A350 fluor 8.2e-08M, 4-MU autofl 8.8e-08M, HSD17B inh inconclusive
COc1cc2cc(CN(Cc3cccnc3)C(=O)NCc3ccccc3)c(=O)[nH]c2cc1OC	A350 fluor 2.2e-07M, 4-MU autofl 2.5e-07M, HSD17B inh 25µM
CC(=O)OC[C@@H]1O[C@H](C/C=N\OC[C@@H](O)[C@H]2O[C@H]3OC(C)(C)O[C@H]3[C@@H]2O)C=C[C@@H]1OC(C)=O	none (no result: A350 fluor, 4-MU autofl)
CN(C)CC(C)(C)CNC(=O)c1ccc(-n2c(=O)c(=O)[nH]c3ccccc32)cc1	none (no result: A350 fluor, 4-MU autofl)
CCCCNc1cc(C(=O)O)cc(S(N)(=O)=O)c1Oc1ccccc1	A350 fluor 5.4e-08M, HADH2 inh inconclusive, 4-MU autofl 4.9e-08M, HSD17B inh 25µM
CCCCCCC1C(C#N)=C(N)OC2=C1C(=O)CCC2 (configuration not stated)	HADH2 inh inconclusive, HSD17B inh 32µM (no result: A350 fluor, 4-MU autofl)
COC(=O)c1sc(N2C(=O)C(O)=C(C(=O)c3ccc(C)o3)C2c2ccc(F)cc2)nc1C (configuration not stated)	HSD17B inh 20µM (no result: A350 fluor, 4-MU autofl)
Cc1nn(-c2ccc(F)cc2)c2sc(C(=O)OC3CCOC3=O)cc12 (configuration not stated)	A350 fluor 4.6e-07M, 4-MU autofl 3.1e-07M, HSD17B inh 25µM
C[C@H](NC(=O)[C@@H]1C[C@H]1[C@@H](NC(=O)OCc1ccccc1)c1ccccc1)c1ccccc1	none (no result: A350 fluor, 4-MU autofl)
O=C(N/N=C1/C[C@@H](O)[C@@H](O)[C@@H]2[C@H]3C(=O)N(c4ccc(F)cc4F)C(=O)[C@@H]3CC[C@@H]12)OCc1ccccc1	none (no result: A350 fluor, 4-MU autofl)
Cc1ccc2[nH]c(=O)c(COC(=O)C3CCCO3)cc2c1 (configuration not stated)	A350 fluor 1.3e-08M, 4-MU autofl 1.1e-08M
Cc1cccc(NC(=O)c2cc(-c3ccco3)nc3ccccc23)n1	A350 fluor 2.2e-07M, HADH2 inh inconclusive, 4-MU autofl 2.2e-07M, HSD17B inh 25µM
NS(=O)(=O)c1cc(C(=O)O)cc(N2CCCC2)c1Oc1ccccc1	A350 fluor 3.2e-07M, 4-MU autofl 3.5e-07M, HSD17B inh 13µM
CCC#CCOCC(=O)Nc1ccccc1	none (no result: A350 fluor, 4-MU autofl)
CCCCCCC1C(C#N)=C(N)OC2=C1C(=O)CC(C)(C)C2 (configuration not stated)	none (no result: A350 fluor, 4-MU autofl)
O=C(Oc1ccccc1)N1CCC2(CC1)CN(c1ccncc1)C2	none
O=C(Nc1ccccc1F)NC1CCN(Cc2nnnn2Cc2ccc(F)cc2)CC1	none
CCN(CC)CCCN(Cc1cc2cc(OC)ccc2[nH]c1=O)C(=O)Nc1ccc(F)cc1	A350 fluor 1.3e-07M, 4-MU autofl 1.7e-07M, HSD17B inh inconclusive
O=C(NCC1CCCO1)c1cc(-c2ccco2)nc2ccccc12 (configuration not stated)	A350 fluor 2.3e-06M, HADH2 inh 13µM, 4-MU autofl 2.5e-06M, HSD17B inh 25µM
O=C(c1ccco1)N1CCC[C@@]2(CCN(C(c3ccccc3)c3ccccc3)C2)C1	none
O=C(Nc1ccon1)c1cc(-c2ccccc2)nc2ccccc12	HSD17B inh inconclusive
COc1ccc2[nH]c(=O)c(CN(CCN(C)C)C(=O)NCc3ccccc3)cc2c1	A350 fluor 2.6e-07M, 4-MU autofl 2.7e-07M, HSD17B inh 32µM
CCOCc1nnc(NS(C)(=O)=O)s1	A350 fluor 4.1e-08M, 4-MU autofl 4.2e-08M
CCOC(=O)C(C)Sc1ccc2nnc(-c3ccc(F)cc3)n2n1 (configuration not stated)	A350 fluor 1.1e-08M, HADH2 inh inconclusive, 4-MU autofl inconclusive, HSD17B inh 32µM
COc1ccc(CN/C(C)=C(/C#N)C(N)=O)cc1OC	A350 fluor 1.7e-08M, 4-MU autofl 1.3e-08M
O=S(=O)(c1ccccc1)N1CCC2(CCN(C(c3ccccc3)c3ccccc3)CC2)CC1	none
COc1cc2nc(C3CC3)n(NC(=O)c3ccc(Cl)cc3)c(=O)c2cc1OC	A350 fluor inconclusive, 4-MU autofl inconclusive
O=C(OCc1cc2ccccc2[nH]c1=O)C1CCCO1 (configuration not stated)	A350 fluor inconclusive, 4-MU autofl inconclusive
CCc1ccc2[nH]c(=O)c(CN(CCN(CC)CC)C(=O)Nc3ccccc3OC)cc2c1	A350 fluor inconclusive
COc1ccc(NC(=O)N(CCCN(C)C)Cc2cc3cc(OC)ccc3[nH]c2=O)cc1	A350 fluor 7.7e-08M, 4-MU autofl 7e-08M, HSD17B inh 32µM
O=C(Nc1ccccc1Cl)N1CCN(c2ccc3nnc(-c4ccc(F)cc4)n3n2)CC1	HSD17B inh inconclusive (no result: A350 fluor, 4-MU autofl)
CC(C)[C@@H]1O[C@H](/C=C\c2ccccc2)OCC1(C)C	none
C[C@H]1C2=C3C(C[C@H]4C(=O)N(c5ccccc5)C(=O)[C@H]4[C@H]3[C@@]3(Cc4ccccc4)C(=NCCc4c[nH]c5ccccc45)OC(=O)N3C2=O)[C@H]2C(=O)N(c3ccccc3)C(=O)[C@H]21 (some centres not stated)	none (no result: A350 fluor, HADH2 inh, 4-MU autofl)
O=c1c(-c2ccc(F)cc2)nc2cnc(Nc3ccccc3)nc2n1C1CC1	A350 fluor inconclusive, 4-MU autofl inconclusive
CC(=O)C(C)Oc1ccc2c3c(c(=O)oc2c1)CCCC3 (configuration not stated)	HADH2 inh inconclusive, HSD17B inh 25µM (no result: A350 fluor, 4-MU autofl)
CCOc1ccc(N(Cc2cc3cc(OC)ccc3[nH]c2=O)C(=O)C2CCCO2)cc1 (configuration not stated)	A350 fluor 3.9e-07M, 4-MU autofl 3e-07M, HSD17B inh 32µM
COCc1cc(C)nc(N2CCc3ccccc32)c1C#N	A350 fluor 3.6e-08M, 4-MU autofl 3.3e-08M, HSD17B inh inconclusive
O=C(O)C(Oc1ccc2c3c(c(=O)oc2c1)CCC3)c1ccccc1 (configuration not stated)	A350 fluor 1.1e-07M, 4-MU autofl 9.3e-08M, HSD17B inh 25µM
CN1/C(=C\P(=O)(N(C)C)N(C)C)C(C)(C)c2ccccc21	none
